Compounds without any hit were thinned out: in the full panel of roughly 83,000, 20% have a hit.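 Interpretation: 100, growth as untreated; towards 0, rising growth inhibition; 0, no net growth; 0 to -100, cell death. Compounds scoring below 10 were considered active.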 A number with no mark means an inactive call. The source made the active and inactive calls.

This assay concerns HOP-62 NSCLC. Put plainly: NCI-60 one-dose screen, 48 h (100 = growth as untreated, 0 = no growth, -100 = all killed). As to conditions: 10 µM unless noted. How it is done:
Growth inhibition of the HOP-62 human Non-Small Cell Lung tumor cell line is measured as a screen for anti-cancer activity. Cells are grown in 96 well plates and exposed to the test compound for 48 hours. Compounds are tested at a single concentration, which is 10^-5 M for most compounds. The reported endpoint is percent growth (GI% or GIPRCNT), where numbers from 0 - 100% represent growth inhibition, and numbers from -100% - 0 represent cell death. For example, a value of 40 represents 60% growth inhibition. A value of 0 means no net growth occurred over the course of the experiment. A value of -40 indicates 40% of cells at the beginning of the experiment died by the end of the experiment. A value of -100 means all cells are dead at the end of the experiment.
NCI-60 Human Tumor Cell Lines Screen was performed using the standard one-dose NCI protocol, which is described in more detail at https://dtp.cancer.gov/discovery_development/nci-60/default.htm.
Compounds with GIPRCNT values below 10 were considered active. Activity score was based on GIPRCNT using the following formula: […]
Score is 0 for GIPRCNT values of 100 or above, 50 for GIPRCNT values of 0, and 100 for GIPRCNT values of -100.
Regarding `Cc1cc(N(CCNc2ccnc3cc(Cl)ccc23)Cc2ccc3c(c2)OCO3)nc(N2CCCC2)n1`, the growth is -25.8% (active). On to `COc1ccc(CCCc2c3[n+](cc4c(OC)c(OC)ccc24)CCc2cc4c(cc2-3)OCO4)cc1`, for which the growth was 78.6%. Under `CC(C)(C)c1ccc(Cn2cc(CSc3nc4ccccc4s3)nn2)cc1` stands 87.6%; under `CC1(COc2ccc3c(c2)ncn3-c2ccc3cccc(N4CCC(N)CC4)c3n2)COC1`, 2.15% (active). The same measure for `CC(C)[C@@H](C)/C=C/[C@@H](C)[C@H]1CCC2=C3C=CC4=CC(=O)CC[C@]4(C)[C@H]3CC[C@@]21C`: 104%; for `CC(=O)OC1Oc2ccccc2-c2oc(=O)c(-c3cc4ccc(N(C)C)cc4oc3=O)cc21` (stereo not given): 69.4%. For `CCCCn1c(C)nc2cc(Nc3nc(N4CCCCC4)nc4nc[nH]c34)ccc21`, the growth is 62.1%. Under `O=C1C=CC2(NN=C(c3ccccc3)N2c2cccc(Cl)c2)C(Cl)=C1` (stereo not given) stands 63.8%; under `Cc1ccc2oc(=O)cc(-c3cc(-c4cc5ccccc5oc4=O)nc(N)c3C#N)c2c1`, 35.9%; under `CCN1CCN(c2nc(C)cc(N(CCCNc3ccnc4cc(Cl)ccc34)Cc3ccc4c(c3)OCO4)n2)CC1`, -42.1% (active). The same measure for `COc1cc(OC)c(C(=O)/C=C/c2cc3c(cc2OCc2ccccc2)OC(C)(C)CC3)cc1CC=C(C)C`: 85.2%. In the case of `C[C@@H]1COC(Nc2ccc3ncnc(Nc4ccc(OCc5nccs5)c(Cl)c4)c3c2)=N1`, the growth is 17.5%. Under `N#Cc1c(C(F)(F)F)cc(Nc2ccc3nc(NCCN4CCCC4)oc3c2)n2c1nc1ccccc12` stands 75%; under `CC1(O)CCC2CC3OC3(C)CCC3OC3(C)C(O)CC1C2(C)C` (stereo not given), 116%. Turning to `COc1ccc2c(c1OC)C(=O)O[C@@H]2[C@H]1c2c(c(C#CC#Cc3ccc(F)c(F)c3)c3c(c2OC)OCO3)CCN1C`, the growth was 68%. The same measure for `Cc1ccsc1C(NC(=O)c1ccccc1)c1cc(Cl)c2cccnc2c1O` (stereo not given): 15%; for `Cc1sc2c(c1C)c(=O)nc1c(-c3nc4ccccc4s3)n[nH]n12`: 90.1%.

For the molecule `C[C@H]1Oc2cc(cnc2N)-c2c(nn(C)c2C#N)CN(C)C(=O)c2ccc(F)cc21`, the growth was 50%.

Regarding `N#Cc1c(-c2ccc(C(F)(F)F)cc2)c(F)c(NCCC2CCC(O)C2)n2c1nc1ccccc12` (stereo not given), the growth is 59.2%.

With `O=c1nc2c(-c3nc4ccccc4s3)n[nH]n2c2sc3c(c12)CCCC3`, the growth is 90.5%. `COc1cc(N2CCC(N(C)C)CC2)ccc1Nc1ncc(Cl)c(Nc2ccccc2P(C)(C)=O)n1`: the growth is -4.93% (active). For `Nc1nc(N)c2cc(CNc3ccc(C(=O)NC(CC(=O)O)C(=O)O)cc3)ccc2n1` (stereo not given), the growth was 19.7%. For `CS(=O)(=O)CCNCc1ccc(-c2ccc3ncnc(Nc4ccc(OCc5cccc(F)c5)c(Cl)c4)c3c2)o1`, the growth was 19.2%.

For `C=CCC(=O)N[C@H](/C=C/C(=O)O)Cc1ccc(-c2cc(Cl)cc(Cl)c2)cc1`, the growth is 82%.

`COc1ccc(-c2ccc3c(N4CCOC[C@@H]4C)nc(N4CCOC[C@@H]4C)nc3n2)cc1CO`: the growth is -12.9% (active). For the molecule `Cc1cn(-c2cc(NC(=O)c3ccc(C)c(Nc4nccc(-c5cccnc5)n4)c3)cc(C(F)(F)F)c2)cn1`, the growth was 47.5%. The same measure for `COc1cc2ncnc(Oc3cccc(NC(=O)Nc4cc(C(C)(C)C(F)(F)F)on4)c3)c2cc1OC`: 37.1%; for `COC(=O)C1CCc2sc3ncnc(Nc4cn[nH]c4C(=O)Nc4ccc(CN5CCN(C)CC5)cc4)c3c21` (stereo not given): 0.169% (active). The same measure for `CC(C)NC[C@@H](C(=O)N1CCN(c2ncnc3c2[C@H](C)C[C@H]3O)CC1)c1ccc(Cl)cc1`: 54%. Under `C=CCCCOC1[C@H](OCc2ccccc2)C(OCc2ccccc2)C(OC)O[C@@H]1CNC(=O)c1cccc(I)c1` (stereo not given in full) stands 77.7%; under `COc1cc2ncnc(Nc3ccc(F)c(Cl)c3)c2cc1NC(=O)/C=C/CN1CCCCC1`, -51.9% (active); under `CCN1CCN(c2cc(C)nc(N(CCCNc3ccnc4cc(Cl)ccc34)Cc3ccc4c(c3)OCO4)n2)CC1`, -38.8% (active). In the case of `O=C(COc1ccc(/C=C2\Cc3ccc(Cl)cc3C2=O)cc1)Nc1nccs1`, the growth was 101%. On to `CC(=Nc1ccccc1)C1=C(O)C(Cc2ccc(O)cc2)NC1=O` (stereo not given), for which the growth was 19.8%. Under `COc1ccc2c(CCCCC(c3ccccc3)c3ccccc3)c3[n+](cc2c1OC)CCc1cc2c(cc1-3)OCO2` stands -42.7% (active). Under `CCCCN1CCCC[C@@H]1C(=O)N[C@H](C(=O)N(C)[C@H](CCc1nc(C(=O)N[C@@H](Cc2ccccc2)C[C@H](C)C(=O)OC)cs1)C(C)C)C(C)C` stands 80.8%. The same measure for `COc1cc(-c2cc(-c3ccc(Nc4ccnc5cc(Cl)ccc45)cc3)nc(N3CCOCC3)n2)cc(OC)c1OC`: -39.1% (active). On to `O=C(c1c(F)ccc(NS(=O)(=O)N2CC[C@@H](F)C2)c1F)c1c[nH]c2ncc(-c3cnc(C4CC4)nc3)cc12`, for which the growth was 37.7%.

As for `CNC(=O)c1ccc(Nc2ncc(C(F)(F)F)c(NCc3nccnc3N(C)S(C)(=O)=O)n2)cc1`, the growth was -23.5% (active). Consider `Cn1ncc(Cl)c1-c1cc(C(=O)N[C@H](CN)Cc2ccc(F)c(F)c2)oc1Cl`, for which the growth is -49.4% (active).

The values are drawn from PubChem BioAssay (NCI).
